Assay outcomes: PubChem BioAssay, several laboratories
A selection follows.
CYP2C9 inhib = inhibitors of human CYP2C9; CYP2C9 Supersomes, luciferin-H conversion, luminescence; 96,000 compounds, 20% hits; AID 777; P11712; inhibition, % at 5 µM;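 active = blocking of liver enzyme CYP2C9 beyond about 50% at 5 µM, limit read from the data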
Target sequence (P11712 whole entry, looked up): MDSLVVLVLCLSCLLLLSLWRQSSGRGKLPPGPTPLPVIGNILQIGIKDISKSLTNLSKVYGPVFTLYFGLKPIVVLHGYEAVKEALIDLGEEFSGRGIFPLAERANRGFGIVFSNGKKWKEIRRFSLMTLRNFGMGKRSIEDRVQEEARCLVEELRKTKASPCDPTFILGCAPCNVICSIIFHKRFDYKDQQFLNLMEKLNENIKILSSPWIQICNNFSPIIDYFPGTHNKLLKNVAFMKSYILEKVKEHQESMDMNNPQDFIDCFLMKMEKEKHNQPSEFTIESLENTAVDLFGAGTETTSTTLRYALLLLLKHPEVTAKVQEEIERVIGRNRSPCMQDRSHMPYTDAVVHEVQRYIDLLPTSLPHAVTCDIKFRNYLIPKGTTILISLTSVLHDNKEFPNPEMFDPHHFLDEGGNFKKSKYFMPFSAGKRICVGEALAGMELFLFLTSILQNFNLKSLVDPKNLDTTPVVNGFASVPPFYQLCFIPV
CYP2C19 act = activators of human cytochrome P450 2C19. P33261. recombinant CYP2C19, luciferin-H EGE luminescence; stronger effect = higher value; 0 = fully inhibited enzyme, 1 = untreated enzyme. activation factor at 5 µM. 96,000 tested, under 10 active. AID 1025;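 active = activation factor of at least 2 at 5 µM in the primary screen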;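 note: 0 = wells with 2.5 mM tranylcypromine and 1 = vehicle-only wells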
CYP2C19 inh = blocks human cytochrome P450 2C19; AID 778; 96,000 compounds, 21% hits; CYP2C19 Supersomes, luciferin-H EGE luminescence, 30 min; P33261; inhibition, % at 5 µM;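 active = CYP2C19 inhibition above a set limit at 5 µM in the primary screen, cut at about 50% in these data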;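 note: plate controls were negative control wells for no effect and 2.5 mM tranylcypromine positive control for full effect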
PostGolgi yeast = growth inhibition of a yeast mutant, post-Golgi transport screen. post-Golgi transport phenotypic cell assay. inhibition, % at 10 µM. 98,000 compounds, 0.9% hits. AID 739;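 note: yeast cells grown in 1536-well plates; yeast grown about 18 h at 30C before absorbance read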
PostGolgi ctrl = yeast control strain growth, post-Golgi counter-screen. efflux-deficient yeast background strain, growth absorbance A615, 16 h. inhibition, % at 10 µM. 98,000 compounds, 5% hits. AID 738
CYP2C9 act = activators of human CYP2C9; recombinant CYP2C9, luciferin-H conversion, luminescence; stronger effect = higher value; factor 1 = untreated enzyme, 0 = blocked; activation factor at 5 µM; 96,000 compounds, 1.4% hits; AID 1024;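 active = activation factor of 2 or more for CYP2C9 at a 5 µM dose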;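 note: 0 = sulfaphenazole-blocked wells and 1 = vehicle-only wells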
* marks the source's active call; other numbers are inactive results; . = no result shown. Cut-off read from the data, not from the text of the source, unless noted: active = inhibition above about 30%; inactive = the rest.

SMILES | CYP2C9 inhib | CYP2C19 act | CYP2C19 inh | PostGolgi yeast | PostGolgi ctrl | CYP2C9 act
Cc1ccc(-n2nnnc2SCc2nnc(-c3ccccc3Br)o2)c(C)c1 | 56.1* | 0.3 | 66.1* | -1.4 | 47.0* | 0.4
O=C(NCCOc1ccc(Cl)cc1)C1CC(=O)N(c2ccc(F)cc2)C1 (stereo not given) | -12.4 | 0.7 | 32.9 | -4.3 | 10.5 | 1.1
CCN(CC)S(=O)(=O)c1cccc2c(N(C)C)cccc12 | -34.2 | 0.4 | 57.0* | 0.6 | 17.3 | 1.3
CC1(C)CC(=O)CC(=NCC(=O)O)C1 | 20.9 | 0.9 | 7.0 | 5.1 | -2.0 | 0.8
COc1ccccc1C(=O)Nc1ccc(N2CCCCC2)cc1 | -281.9 | 0.8 | 17.4 | 3.3 | 14.0 | 3.8*
O=C(CSc1nccn1-c1ccccc1)NCc1ccc2c(c1)OCO2 | 98.5* | 0 | 99.7* | -12.4 | 5.3 | 0
O=C1OC(c2ccccc2)=C/C1=C\N1CCOCC1 | 9.9 | 0.9 | 9.3 | 3.1 | 27.0 | 0.9
CCOC(=O)C(CC)n1cnc2c(oc3ccccc32)c1=O (stereo not given) | 19.5 | 0.9 | 14.0 | 0.9 | 0.6 | 0.8
CC1=CC(=O)N(c2cccc(C(F)(F)F)c2)C1c1ccc(Cl)cc1 (stereo not given) | 40.0 | 0.3 | 70.1* | -4.2 | 26.7 | 0.6
CCCC1=C(C(=O)OCC)C(c2cc(Cl)cc(OC)c2OCc2ccccc2)NC(=O)N1 (stereo not given) | 64.5* | 0.5 | 50.4* | 1.5 | 16.3 | 0.4
C1=CC2CC1CC2CNCc1ccco1 (stereo not given) | -6.6 | 0.9 | 9.6 | -2.5 | -2.4 | 1.1
COCCN(CC(=O)NCc1ccc(OC)cc1)C(=O)CCC(=O)Nc1nccs1 | 0.9 | 0.9 | 6.3 | 3.1 | -4.5 | 1
COc1ccc(C(c2nnnn2CC2CCCO2)N2CCN(c3ccc(F)cc3)CC2)cc1 (stereo not given) | 78.1* | 0.5 | 48.3 | 0.2 | 3.0 | 0.2
CCn1nc2cc(C(=O)NCc3cc(C(F)(F)F)cc(C(F)(F)F)c3)ccc2c1OC | 19.9 | 0.8 | 24.9 | -3.9 | 3.5 | 0.8
Cc1ccccc1N1CCN(S(=O)(=O)c2ccc3oc(=O)ccc3c2)CC1 | 80.5* | 0.6 | 41.3 | 24.3 | 3.1 | 0.2
COc1ccc(S(=O)(=O)N2CCSC2c2ccc(OC)c(OC)c2)cc1 (stereo not given) | -96.5 | 0.4 | 63.4* | -7.9 | 10.4 | 2*
O=c1cc(O)nc(SC23CC4CC(CC(C4)C2)C3)[nH]1 | 0.1 | 1.1 | -6.3 | -2.4 | 1.8 | 1
Cc1ccc(S(=O)(=O)N2CCC(C(=O)N3CCC[C@H]3C(=O)NCc3ccco3)CC2)cc1 | -5.3 | 1 | 1.0 | -11.4 | 4.5 | 1.1
CCN1CCc2c(C#N)c(N3CCCCC3)nc(NCc3ccccc3)c2C1 | 70.5* | 0.7 | 30.5 | 7.4 | 3.6 | 0.3
COc1ccc(CCNS(=O)(=O)c2cccc3nsnc23)cc1OC | . | . | . | -30.9 | 8.0 | .
CCOC(=O)c1cc(CC)sc1NC(=O)c1ccc(N2C(=O)CCC2=O)cc1 | 0.6 | 1.1 | -8.5 | -8.1 | 0.3 | 1
CC1(C)CC(CC(=O)O)(c2ccc(Cl)cc2)CCO1 (stereo not given) | 0.9 | 0.9 | 9.6 | 13.7 | -7.1 | 1
COc1ccc(OC)c(NS(=O)(=O)c2cc(OC)ccc2OC)c1 | 59.2* | 0 | 95.5* | 5.8 | 12.4 | 0.4
CCc1nn(CC(=O)O)c(=O)c2ccccc12 | 4.5 | 1.1 | -6.6 | 8.6 | 4.7 | 1
CCc1ccc2[nH]c(=O)c(CN(CCN(CC)CC)C(=O)Nc3ccccc3OC)cc2c1 | 8.0 | 0.9 | 8.5 | -1.9 | 4.7 | 0.9
SMILES | CYP2C9 inhib | CYP2C19 act | CYP2C19 inh | PostGolgi yeast | PostGolgi ctrl | CYP2C9 act
Cc1ccc(-c2nnc(SCC(=O)N3CCCc4ccccc43)n2N)cc1 | -18.6 | 0.4 | 58.2* | 24.6 | 4.0 | 1.2
CCC(=O)Nc1ccc(-c2nn3c(C)nnc3s2)cc1C | -0.4 | 0.9 | 13.3 | 0.6 | 4.4 | 1
CC(C)OC(=O)CSc1nnc(SCc2cccc3ccccc23)s1 | 18.5 | 0.3 | 70.7* | -6.4 | -6.2 | 0.8
Cc1ccc(CNC(=O)CSCC(=O)O)cc1 | -8.4 | 1 | -4.1 | 3.8 | 41.4* | 1.1
COC(=O)Nc1nnc(-c2ccccc2Cl)s1 | -20.5 | 0.8 | 19.9 | -4.8 | 0.9 | 1.2
Cc1cc2c(nn1)CCc1nonc1-2 | 1.6 | 1.1 | -5.8 | 1.4 | 3.5 | 1
CCOc1ccc(OCC)c(NC(=O)C2CCCN(S(=O)(=O)c3c(C)noc3C)C2)c1 (stereo not given) | 7.6 | 0.9 | 5.9 | -2.8 | 5.5 | 0.9
Cc1ccc(CNC(=O)c2cn(C3CCCCC3)c(=O)c3c2c2ccccc2n3C)o1 | 39.4 | 0.8 | 24.5 | 3.9 | 6.1 | 0.6
O=C(Cc1ccccc1F)Nc1nc(-c2cccs2)cs1 | 99.1* | 0.1 | 93.6* | 9.6 | 5.6 | 0
Cc1ccnc(Sc2nc3c(c(=O)[nH]c(=O)n3C)n2CCCc2ccccc2)n1 | 40.1 | 0.7 | 26.0 | -0.5 | -1.9 | 0.6
O/N=C(\c1ccc(Cl)cc1Cl)c1ncc(C(F)(F)F)cc1Cl | 74.5* | 0.1 | 92.7* | -0.2 | 59.2* | 0.3
COc1ccc(NC(=O)CCCCCN2C(=O)CCC2=O)cc1Cl | 10.1 | 0.8 | 18.8 | 0.7 | 1.1 | 0.9
CCC(C)C(NC(=O)c1ccccc1NC(=O)c1ccco1)C(=O)NC1CCCCC1 (stereo not given) | 42.2 | 0.8 | 16.9 | 2.4 | 21.0 | 0.6
Cc1cccc(-n2c(Cc3cc(=O)[nH]c(=O)[nH]3)nnc2SCC(=O)N2CCCCC2)c1 | -4.0 | 1.1 | -14.2 | 0.0 | 2.2 | 1
O=C(CSC1=NCCS1)NC1CCCC1 | 0.3 | 0.7 | 26.1 | -9.6 | 28.5 | 1
S=c1[nH]nc(C2COc3ccccc3O2)o1 (stereo not given) | 49.8 | 0.9 | 6.5 | 25.2 | 8.6 | 0.5
CCCn1c(SCC(=O)Nc2sc(C)c(C)c2C#N)nnc1C(C)C | 22.1 | 0.2 | 75.3* | -0.2 | -3.0 | 0.8
CCN(CC)S(=O)(=O)c1ccc(-c2nnc(SCC(=O)Nc3nnc(C)s3)n2CC)cc1 | 9.5 | 1 | 0.2 | 1.1 | 2.5 | 0.9
COc1ccc2c(c1)N(C(=O)CSc1n[nH]c(C)n1)C(C)(C)C=C2C | 4.5 | 0.6 | 42.2 | 0.8 | 1.8 | 1
Cc1noc(C)c1C(=O)OCC(=O)NC(c1ccccc1)c1ccccc1 | 12.0 | 0.9 | 9.1 | -6.1 | 22.7 | 0.9
Cc1ccc(OCC(=O)N2CCCCC2)c(Br)c1 | -9.0 | 0.1 | 85.4* | 0.0 | 4.3 | 1.1
Cc1ccc(OCC(=O)NC2CCCC2)c(C)c1 | 6.5 | 0.5 | 47.4 | -0.6 | 1.5 | 0.9
COc1ccc(NCc2nnc(SCC(=O)N3CCCc4ccccc43)n2C)cc1 | -8.7 | 0.8 | 18.3 | 7.1 | 3.8 | 1.1
